The results in this text go back to PubChem BioAssay.

The subject of assay [1] is Aerobactin synthetase IucA (Klebsiella pneumoniae hvKP1). Description: Biochemical IucA enzyme inhibition primary screen of the Spectrum library (AID 1346200).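 Also: 100% = wells without compound and 0% = wells lacking enzyme.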 The settings on record: malachite green pyrophosphate, A620, at 8 µM, hits give low values.
The test system of assay [2] is Aerobactin synthetase IucA (Klebsiella pneumoniae, hypervirulent). The assay can be described thus: IucA enzyme inhibition, biochemical, LOPAC library, absorbance readout (AID 1346212).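 Also: 100% = no compound wells and 0% = no enzyme wells.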 The settings on record: IucA enzyme assay, absorbance (OD) readout; hits give low values;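 tested at 8 µM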.

Values joined by “and” are separate entries in the source; they are usually repeats but may differ in a detail not shown here. Identical values can stand only once. A number with no mark means an inactive call. No rule for the calls is given here.

A word on the remaining activity: it is the signal under treatment as a percentage of the control signal. As to `CCCCOc1cc(CC2CNC(=O)N2)ccc1OC` (stereo not given), in assay [1], the activity remaining was 115%. Besides, the remaining activity in assay [2] is 110%.

`NS(=O)(=O)c1cc(C(=O)O)c(NCc2ccco2)cc1Cl`: the activity remaining in assay [1] was 105%. Besides, the remaining activity in assay [2] was 97.8%.

`Cc1c(OCC(F)(F)F)ccnc1CS(=O)c1nc2ccccc2[nH]1` (stereo not given): the activity remaining in assay [1] is 121%. In addition, the remaining activity in assay [2] was 111%.

Turning to `CCN(CC)CCNC(=O)c1ccc(N)cc1`, in assay [1], the activity remaining is 95.4%. The remaining activity in assay [2] was 96.2%.

With `c1ccc([C@H]2CN3CCSC3=N2)cc1`, in assay [1], the activity remaining is 117%. Moreover, in assay [2], the remaining activity is 112%.

On to `CN1C2CCC1CC(OC(c1ccccc1)c1ccccc1)C2` (stereo not given), for which, in assay [1], the activity remaining was 101%. The remaining activity in assay [2] is 113%.

`CC1=NS(=O)(=O)c2cc(Cl)ccc2N1`: the activity remaining in assay [1] was 107%. For the same compound, in assay [2], the remaining activity was 105%.

Turning to `O=C1CCc2cc(OCCCCc3nnnn3C3CCCCC3)ccc2N1`, the activity remaining in assay [1] is 117%. Also, the remaining activity in assay [2] is 113%.

Regarding `CN1CCC[C@@H]1CCO[C@](C)(c1ccccc1)c1ccc(Cl)cc1`, the activity remaining in assay [1] was 99.3%. Also, in assay [2], the remaining activity was 109%.

Consider `Cc1cn([C@H]2C[C@H](N=[N+]=[N-])[C@@H](CO)O2)c(=O)[nH]c1=O`, for which the activity remaining in assay [1] was 114%. Besides, the remaining activity in assay [2] was 117%.

With `CN(C)CCOC(C)(c1ccccc1)c1ccccn1` (stereo not given), the activity remaining in assay [1] is 104%. Also, the remaining activity in assay [2] was 101%.

For the compound `NC(CO)C(=O)NNCc1ccc(O)c(O)c1O` (stereo not given), the activity remaining in assay [1] is 109%. In addition, the remaining activity in assay [2] was 111%.

Regarding `NCCCCN=C(N)N`, the activity remaining in assay [1] was 123%. Besides, the remaining activity in assay [2] was 111%.

On to `CN(C)CCOC(c1ccccc1)c1ccccc1`, for which the activity remaining in assay [1] is 105%. In addition, the remaining activity in assay [2] was 100%.

For the compound `NC(=O)c1ncn([C@@H]2O[C@H](CO)[C@@H](O)[C@H]2O)n1`, the activity remaining in assay [1] was 120%. Further, the remaining activity in assay [2] is 96.8%.

On to `CCN(CC)CCNC(=O)c1cc(Cl)c(N)cc1OC`, for which, in assay [1], the activity remaining is 88.1%. Further, the remaining activity in assay [2] was 101%.

For `O=C(O)c1cc2cc(Cc3cccnc3)ccc2o1`, in assay [1], the activity remaining is 121%. Also, in assay [2], the remaining activity is 104%.

Regarding `O=C(O)C1=CCCNC1`, the activity remaining in assay [1] is 98.7%. Moreover, the remaining activity in assay [2] is 96.8%.

Consider `NC(=NCc1ccccc1)NC(=O)c1nc(Cl)c(N)nc1N`, for which the activity remaining in assay [1] is 78.3%. Also, the remaining activity in assay [2] was 94.8%.

Turning to `CCN(CC)CCNC(=O)c1ccc(NC(C)=O)cc1`, the activity remaining in assay [1] is 92.5%. Also, the remaining activity in assay [2] was 109%.

Regarding `O=c1[nH]cc(F)c(=O)[nH]1`, in assay [1], the activity remaining is 96.1%. Moreover, the remaining activity in assay [2] is 98.4%.

For the compound `NCCCCC(=O)O`, the activity remaining in assay [1] is 107%. Further, in assay [2], the remaining activity was 104%.

On to `CCCNC(=O)NS(=O)(=O)c1ccc(Cl)cc1`, for which the activity remaining in assay [1] was 118%. Moreover, in assay [2], the remaining activity was 103%.

As for `CN(C)C(=O)Oc1ccc[n+](C)c1`, in assay [1], the activity remaining was 93.4%. Moreover, the remaining activity in assay [2] was 91.3%.

`Cc1ccc(/C(=C\CN2CCCC2)c2ccccn2)cc1`: the activity remaining in assay [1] was 103%. Further, the remaining activity in assay [2] was 121%.

`Cc1nc2ccccn2c(=O)c1CCN1CCC(C(=O)c2ccc(F)cc2)CC1`: in assay [1], the activity remaining was 120%. Further, the remaining activity in assay [2] was 101%.

For the compound `CNCCC(Oc1ccc(C(F)(F)F)cc1)c1ccccc1` (stereo not given), the activity remaining in assay [1] is 96.1%. The remaining activity in assay [2] was 96.6%.

For `C[N+]1(CCCCC[N+]2(C)CCCC2)CCCC1`, the activity remaining in assay [1] is 89.1%. Further, the remaining activity in assay [2] was 119%.

`CCCCS(=N)(=O)CCC(N)C(=O)O` (stereo not given): the activity remaining in assay [1] was 102%. The remaining activity in assay [2] was 84.7%.

Take `CCCCNc1ccc(C(=O)OCCN(C)C)cc1`: the activity remaining in assay [1] is 118%. For the same compound, the remaining activity in assay [2] was 97.3%.

On to `NCCS`, for which the activity remaining in assay [1] is 117%. Besides, the remaining activity in assay [2] is 110%.

As for `CS(=O)(=O)Nc1ccc([N+](=O)[O-])cc1Oc1ccccc1`, in assay [1], the activity remaining is 113%. Also, in assay [2], the remaining activity was 117%.

As for `Cc1cc(C(C)(C)C)cc(C)c1CC1=NCCN1`, in assay [1], the activity remaining was 126%. Further, the remaining activity in assay [2] is 115%.

In the case of `O=C1NC(=O)C(c2ccccc2)(c2ccccc2)N1`, in assay [1], the activity remaining was 122%. Moreover, in assay [2], the remaining activity was 124% and 101%.

On to `NC(=O)c1cccc(N)c1`, for which the activity remaining in assay [1] is 121%. Moreover, the remaining activity in assay [2] is 113%.

Turning to `CCCNCC(O)COc1ccccc1C(=O)CCc1ccccc1` (stereo not given), the activity remaining in assay [1] was 104%. In addition, the remaining activity in assay [2] was 112%.

For `Cc1ccccc1N1C(=O)c2cc(S(N)(=O)=O)c(Cl)cc2NC1C` (stereo not given), the activity remaining in assay [1] was 95.7%. In assay [2], the remaining activity is 122% and 125%.

For the compound `NCCCNCCSP(=O)(O)O`, the activity remaining in assay [1] is 113%. Further, the remaining activity in assay [2] is 108%.

On to `O=C(c1ccccc1)c1ccc2n1CCC2C(=O)O` (stereo not given), for which the activity remaining in assay [1] was 128%. The remaining activity in assay [2] was 120%.

For the compound `CNC(=O)Oc1ccc2c(c1)[C@]1(C)CCN(C)[C@@H]1N2C`, the activity remaining in assay [1] is 116%. In addition, the remaining activity in assay [2] is 110%.

On to `CCN(CC)CCOC(=O)c1ccc(N)cc1`, for which, in assay [1], the activity remaining was 105%. Besides, the remaining activity in assay [2] was 106%.

For the compound `CC(COc1ccccc1)N(CCCl)Cc1ccccc1` (stereo not given), the activity remaining in assay [1] was 107%. Also, in assay [2], the remaining activity is 109%.

As to `CC(C)OC(=O)C(C)(C)Oc1ccc(C(=O)c2ccc(Cl)cc2)cc1`, in assay [1], the activity remaining was 94.1%. Further, the remaining activity in assay [2] was 108%.

Take `CN(C)CCC(c1ccccc1)c1ccccn1` (stereo not given): the activity remaining in assay [1] was 109%. Besides, the remaining activity in assay [2] is 89.8%.

Consider `CC1(C)NC(=O)N(c2ccc([N+](=O)[O-])c(C(F)(F)F)c2)C1=O`, for which the activity remaining in assay [1] is 124%. Further, the remaining activity in assay [2] was 98.2%.

Take `CC(C)NNC(=O)c1ccncc1`: the activity remaining in assay [1] was 93.2%. Moreover, the remaining activity in assay [2] is 128%.

In the case of `O=C(O)CCc1nc(-c2ccccc2)c(-c2ccccc2)o1`, the activity remaining in assay [1] is 111%. For the same compound, the remaining activity in assay [2] is 116%.

For `O=c1c(-c2ccc(O)cc2)coc2cc(O)ccc12`, the activity remaining in assay [1] is 118%. The remaining activity in assay [2] is 99.6%.

With `COc1ccc(C2CNC(=O)C2)cc1OC1CCCC1` (stereo not given), in assay [1], the activity remaining was 120%. In addition, in assay [2], the remaining activity was 91.4%.

On to `CC(N=C(NC#N)Nc1ccncc1)C(C)(C)C` (stereo not given), for which the activity remaining in assay [1] was 105%. The remaining activity in assay [2] was 92.7%.

Consider `CCC1(c2ccccc2)C(=O)NCNC1=O`, for which, in assay [1], the activity remaining was 125%. Also, the remaining activity in assay [2] was 75.1%.

With `NS(=O)(=O)c1cc2c(cc1Cl)NC(C1CC3C=CC1C3)NS2(=O)=O` (stereo not given), the activity remaining in assay [1] was 122%. Also, the remaining activity in assay [2] is 95.7%.

With `Fc1ccc(C(c2ccc(F)cc2)N2CCN(C/C=C/c3ccccc3)CC2)cc1`, the activity remaining in assay [1] was 117%. Moreover, the remaining activity in assay [2] was 103%.

With `CN[C@H](CC(=O)O)C(=O)O`, the activity remaining in assay [1] is 118%. In assay [2], the remaining activity was 118%.

`Cn1c(=O)c2[nH]c(C3CCCC3)nc2n(C)c1=O`: in assay [1], the activity remaining was 97.7%. Moreover, the remaining activity in assay [2] is 70.6%.

As to `CCSC(=N)N`, in assay [1], the activity remaining was 103%. Further, in assay [2], the remaining activity is 93.6%.

On to `Clc1ccc(C(c2ccccc2Cl)C(Cl)Cl)cc1` (stereo not given), for which the activity remaining in assay [1] was 92.7%. Further, in assay [2], the remaining activity is 111%.

For `CN(C)c1nc(N(C)C)nc(N(C)C)n1`, in assay [1], the activity remaining was 118%. Besides, in assay [2], the remaining activity was 120%.

Take `O=C1CC2(CCCC2)CC(=O)N1CCCCN1CCN(c2ncccn2)CC1`: in assay [1], the activity remaining is 118%. Besides, the remaining activity in assay [2] was 111%.

Turning to `CC(C)NCC(O)c1cc(O)cc(O)c1` (stereo not given), in assay [1], the activity remaining is 126%. In addition, in assay [2], the remaining activity was 118%.
